Screen size: about 340,000 compounds; about 3,300 (0.97%) were called active. The sample as a whole holds a higher share of actives than the screen did. Values without a mark were called inactive.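 How the source made its calls: active means mean activation above about 17%, with every replicate also reaching it (limit read from the data, passing the limit was not always enough); inconclusive means only one of the two conditions met; inactive means the rest.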
What follows are molecules tested against Protein FosB (Mus musculus) (UniProt P13346) (assay: activators of delta FosB homodimer, primary screen, biochemical, fluorescence polarization, TAMRA-CDK5 oligo, single point (AID 493131;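 further: fluorescence polarization rise as delta FosB binds a TAMRA Cdk5 AP-1 oligo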)). Conditions: purified delta FosB, at 25 µM, active compounds read high, percent of positive-control signal above neutral wells.
Sequence of Protein FosB (Mus musculus) (P13346 whole entry, looked up): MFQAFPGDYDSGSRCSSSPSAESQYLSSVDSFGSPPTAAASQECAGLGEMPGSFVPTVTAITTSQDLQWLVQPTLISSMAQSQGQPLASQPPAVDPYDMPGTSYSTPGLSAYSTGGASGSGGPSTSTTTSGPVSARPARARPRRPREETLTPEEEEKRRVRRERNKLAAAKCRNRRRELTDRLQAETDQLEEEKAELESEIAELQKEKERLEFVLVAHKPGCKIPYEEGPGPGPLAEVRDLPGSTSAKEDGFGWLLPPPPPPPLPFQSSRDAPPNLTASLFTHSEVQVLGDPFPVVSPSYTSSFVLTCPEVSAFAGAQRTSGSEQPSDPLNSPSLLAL
In the case of `C=CCNC(=O)c1ccc2c3n(nc2c1)-c1ccc(C)cc1CO3`, the activation was -4.63%. With `Cc1ccc(CC2CC(=O)N(c3ccc4c(c3)OCCO4)C2=O)cc1` (stereo not given) the activation was -9.23%. `CCCCCCCCCCOC(=O)Cn1c(COc2ccc(C)cc2)[n+](C)c2ccccc21` was tested, and the activation was 38.3% (active). With `COc1ccc2c(c1)c(=Cc1ccc(N(C)C)cc1)c1cc(-c3ccccc3)[n+](C)n12` the activation was 126% (active). For `COc1ccc(S(=O)(=O)N(CC(=O)N/N=C/c2ccc(C(=O)O)cc2)Cc2ccccc2)cc1OC`, the activation was -11.9%. Work on `O=C(CN1C(=O)S/C(=C\c2ccccc2Cl)C1=O)NC1C=CS(=O)(=O)C1` (stereo not given) yielded an activation of -2.97%. In the case of `CCOC(=O)CCC(NC(=O)c1ccc(CNc2nc3cc(C(F)(F)F)ccc3nc2C(=O)OCC)cc1)C(=O)OCC` (stereo not given), the activation was -4.97%. Molecule `Cn1nc(C(C)(C)C)c(NC(=O)c2sccc2Cl)c1C(C)(C)C` has an activation of -8.28%. `O=C(CSCc1ccc([N+](=O)[O-])cc1)Nc1cccc(C(=O)Nc2ccccc2C(=O)O)c1` gave an activation of -3.8%. In the case of `COc1ccc(-c2cc3n(n2)CCc2nc4ccccc4n2-3)cc1`, the activation was 18.1% (active). `O=C1/C(=C/c2ccc3c(c2)OCO3)Oc2cc(OCC(=O)N3CC(O)C[C@H]3C(=O)O)ccc21` (stereo not given in full) was tested, and the activation was -7.81%. In the case of `COc1ccc(C)cc1NC(=O)CCCN1C(=O)NC(C)(C)C1=O`, the activation was 1.82%. Work on `COc1cc(C2C(C(=O)Nc3ccc(F)cc3)=C(C)Nc3nc(CCCO)nn32)cc(OC)c1OC` (stereo not given) yielded an activation of -9.9%. For `COc1ccc(-c2cc(=O)oc3cc(OC(C)C(=O)NCC4CCC(C(=O)O)CC4)ccc23)cc1` (stereo not given), the activation was 2.8%. With `COc1cc2ccccc2cc1C(=O)Nc1ccccc1C` the activation was -12.4%. `Cc1nc2cc(NC(=O)CSc3nc4c(C)cccc4cc3C#N)ccc2s1` was tested, and the activation was 61.2% (active). For `O=C(c1ccc(F)cc1)c1cn(Cc2ccc(F)cc2)c2cc3c(cc2c1=O)OCCO3`, the activation was -2.37%. Work on `COc1ccc(S(=O)(=O)N2CCCC2CNC(=O)C(=O)NC2CC2)cc1` (stereo not given) yielded an activation of -3.99%. `CCc1nnc(NS(=O)(=O)c2ccc(NC(=S)NC(=O)/C=C/c3cccs3)cc2)s1` was tested, and the activation was -19.1%. Molecule `Cc1cc(C)n2nc(CNS(=O)(=O)c3c(F)c(F)c(F)c(F)c3F)nc2n1` has an activation of -1.9%. `CCOC(=O)N1CCC(NC(=O)C(C)n2c3ccccc3c3cnn(C)c(=O)c32)CC1` (stereo not given) gave an activation of -6.6%. `COc1ccc(/C=C/C(=O)Nc2ccc(C)cc2)cc1S(=O)(=O)N1CCOCC1` showed an activation of -1.41%. `O=C1c2ccccc2C(=O)N1CCCCCCN1C(=O)c2ccccc2C1=O` showed an activation of -2.1%. Work on `CCC(=O)NC(Nc1cc(C)ccn1)(C(F)(F)F)C(F)(F)F` yielded an activation of -2.53%. In the case of `CCn1nc(C)c(/C=N/NC(=O)Cc2ccc(Cl)cc2)c1C`, the activation was -5.48%. `CC(C)c1cc(C(=O)N/N=C/C(Br)=C/c2ccccc2)n[nH]1` gave an activation of -3.49%. For `CS(=O)(=O)c1ccc(-c2nnn(CC(=O)Nc3ccc4c(c3)OCCO4)n2)cc1`, the activation was 37.1% (active). With `Cc1ccc(NC(=O)CCC(=O)N2CCC(c3ccccc3)=N2)cc1S(=O)(=O)N1CCCCC1` the activation was 10.2%. `O=C(NCCN=C1NS(=O)(=O)c2ccccc21)c1ccc(S(=O)(=O)N2CCOCC2)cc1` showed an activation of -16.1%. `CCCCn1c(N)c(N(CCC(C)C)C(=O)COC(=O)c2ccc(CC)cc2)c(=O)[nH]c1=O` was tested, and the activation was 23.1% (active). In the case of `COc1ccc(CCN(C)C(=O)C23CC4CC(CC(Cl)(C4)C2)C3)cc1OC`, the activation was -11.5%. Work on `COc1cc(C(=O)N2CCN(C/C=C/c3ccccc3)CC2)cc(OC)c1C` yielded an activation of -7.31%. `CC(C(=O)O)N1C(=O)c2cccc3cccc1c23` (stereo not given) gave an activation of 2.8%. Molecule `CCOc1ccc(CNC(=O)C2CCCN(c3nnc(C)c4c(C)n(-c5ccccc5)nc34)C2)cc1` (stereo not given) has an activation of -5.11%. In the case of `CCOc1ccc2[nH]c(C(=O)N/N=C/c3cccc(OC)c3OC)cc2c1`, the activation was -5.75%. For `CC(=O)Nc1ccc(NC(=O)C(NS(=O)(=O)c2ccc3c(c2)OCCO3)C(C)C)cc1` (stereo not given), the activation was 36.7% (active). `CC(=O)Nc1ccc(Nc2c([N+](=O)[O-])cc(S(C)(=O)=O)cc2[N+](=O)[O-])cc1` showed an activation of 9.05%. `S=c1c2[nH]cnc2ncn1CCSc1ncnc2nc[nH]c12` gave an activation of 3.83%. `Cc1nc(/N=C(\N)NC(=O)NC2CCCCC2)nc2ccccc12` gave an activation of 3.68%. Molecule `Cc1ccc(NC(=O)C(CC(=O)O)C2CCCO2)c(C)c1` (stereo not given) has an activation of -0.253%. In the case of `COc1ccc(C(=O)C2CCCN(S(=O)(=O)c3cccc(C)c3)C2)c(C)c1` (stereo not given), the activation was -8.61%. `O=C(NCc1ccccc1)C1CCCN(S(=O)(=O)c2cccs2)C1` (stereo not given) was tested, and the activation was -3.74%. In the case of `CC(=O)Nc1ccc(Nc2c3ccccc3nc3ccccc23)cc1`, the activation was 107% (active). Work on `O=C(COc1ccc(/C=N/NC(=O)c2ccc(O)cc2)cc1)Nc1ccc([N+](=O)[O-])cc1` yielded an activation of -4.3%. With `CCCCNC(=O)C(C)N(CCN(C)C)C(=O)CCCN1C(=O)NC(c2ccc(Cl)cc2)C(C(=O)OCc2ccccc2)=C1C` (stereo not given) the activation was -3.28%.

— PubChem BioAssay AID493131 (Broad Institute, 2011)
